High-throughput results from PubChem BioAssay.
Shown are actives, neighbours in structure and some others; about 2.1% of the full set was active somewhere.
PTAP TSG101 blk – blocks PTAP/TSG101 interaction to inhibit HIV-1 budding; Q99816; Fluorescence polarization, FITC-PTAP peptide / Tsg101 binding; Potency, µM (highest dose often 115 µM), without a hit: at the highest dose activity change, negative = inhibition, actives largely listed as inhibitors; 340,000 tested, under 10 active; AID 493005; active = well fitted inhibition curve with a large enough effect in the main read-out, with a control signal flat, not every such curve was filed as active; inconclusive = small, poorly fitted or top-dose-only effect, or effect the other way, or a change in a side signal; inactive = no such curve, though single readings can be large or run the other way; also: % of control where 0% means no effect
Target sequence (Q99816 whole entry, looked up): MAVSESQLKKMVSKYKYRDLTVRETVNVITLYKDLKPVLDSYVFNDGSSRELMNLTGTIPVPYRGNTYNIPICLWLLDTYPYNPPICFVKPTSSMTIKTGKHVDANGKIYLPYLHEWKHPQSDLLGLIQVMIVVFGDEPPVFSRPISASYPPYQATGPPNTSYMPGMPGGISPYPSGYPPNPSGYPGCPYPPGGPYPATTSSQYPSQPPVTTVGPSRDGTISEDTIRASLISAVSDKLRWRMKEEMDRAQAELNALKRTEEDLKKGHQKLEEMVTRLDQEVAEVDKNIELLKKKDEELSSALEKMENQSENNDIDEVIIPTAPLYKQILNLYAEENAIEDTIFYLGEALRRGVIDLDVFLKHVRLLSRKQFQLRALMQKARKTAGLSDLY
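FP read-out: FITC-PTAP peptide, 50 nM final, binding Tsg101 binding domain, 10 uM final; 20 min, r.t.; 10 mM HEPES pH 7.5, 0.15 M NaCl, 0.01% Tween 20, 3 mM EDTA, 0.1 mM TCEP.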
Abeta rescue – A-beta toxicity reversal in yeast; yeast expressing A-beta42, growth rescue, OD600, 48 h; response scale: 0% DMSO, 100% iron-clioquinol control; Potency, µM (doses to about 46.1 µM), most hits filed as activators; hit rate 0.063% among 410,000; AID 1347071; also: nearly all actives have a fitted effect of over 55% in size
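Yeast A-beta toxicity model in growth medium with pinned compounds, 48 h at 30 C; growth read as absorbance at 600 nm. Normalized to FeCl3/clioquinol equimolar mix (positive) and DMSO (negative).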
aSyn yeast inh – rescues yeast growth from alpha-synuclein toxicity. Yeast expressing alpha-synuclein, growth rescue, BacTiter-Glo, 24 h. Potency, µM (doses to about 46.1 µM), inactives show at the highest dose growth rescue (activation), usual class: activators. hit rate 0.14% among 370,000. AID 652106; also: % of control where 0% means no effect; nearly all actives have a fitted effect of over 65% in size
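Readout is rescue of growth in alpha-synuclein-expressing yeast, so inhibitors of toxicity appear as activators. Growth after 24 hr at 30 deg C in galactose medium is quantified by luminescence.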
TDP43 rescue – rescues yeast growth from TDP-43 toxicity. TDP-43 expressing yeast growth rescue, BacTiter-Glo, 24 h. Potency, µM (top dose mostly 46.1 µM), for the others: top-dose growth rescue (activation), hits mostly activators. hit rate 1.8% among 410,000. AID 652104; also: % of control where 0% means no effect; nearly all actives have a fitted effect of over 50% in size
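Cell-based yeast growth screen: TDP-43 expression induced in galactose, inoculum OD600=0.02 after raffinose pregrowth to mid-log. Read-out BacTiter-Glo luminescence at 24 hr, 30 deg C; inhibition of toxicity seen as signal increase.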
FUS suppressor – FUS proteinopathy suppression in yeast. S. cerevisiae FUS-expressing, growth rescue, OD600, 24 h. Potency, µM (doses to about 76.6 µM), usual class: activators. hit rate 0.24% among 390,000. AID 1347120;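 also: plate controls were DMSO vehicle for no effect and reference control for full effect; nearly all actives have a fitted effect of over 55% in size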
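Read-out: OD at 600 nm after 24hr at 30C, reporting rescue of FUS-induced yeast toxicity. Cells at OD 0.005 in galactose (2%) minimal medium; compounds tested in a dilution series; CP55940 titration from 92uM final as control.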
* marks the source's active call; other numbers are inactive results; i = inactive; ? = inconclusive; / = not tested or not shown; [ ] = dose if it differs, or a comment. Unless noted, calls follow the shape of the dose curve; as a rule, active = well fitted curve in the direction sought with a large enough effect; inconclusive = small, poorly fitted or top-dose-only effect, or another doubt; inactive = no such curve, though single readings can be large; an effect the other way counts as inactive or inconclusive. Potency is read from the fitted curve at half-maximal effect.

SMILES | PTAP TSG101 blk | Abeta rescue | aSyn yeast inh | TDP43 rescue | FUS suppressor
COc1cc(C(=O)N2CCN(c3cccc(C)c3C)CC2)cc(OC)c1OC | 0% | i | -4% | 22µM* | i
COc1ccc([C@H]2CC(=O)C=C(c3cccc(Br)c3)C2)cc1 | 0% | i | ? | 22µM* | i
Cc1cccc(N2CCN(c3cc(C)nc4c(-c5ccc(Cl)cc5)c(C)nn34)CC2C)c1 (configuration not stated) | / | i | / | 13% | i
COc1ccc2ccccc2c1/C=N/Nc1cccc(C(=O)O)c1 | 1% | i | 7% | 20µM* | i
CC(C)C[C@H]1CNC(=S)N1C[C@H]1CCCN1C[C@H](CC(C)C)N1C[C@H](CC(C)C)N(CCc2ccccc2)C1=S | / | ? | -32% | 28% | i
CCCCCn1c(=O)c2c(nc3n2CCN3c2ccc(Br)cc2)n(C)c1=O | / | i | / | 15% | i
NC(=O)Cc1nc(-c2ccc(F)cc2)cs1 | -1% | i | 1% | 13% | i
Nc1ccccc1Sc1ccccc1[N+](=O)[O-] | -1% | i | 17% | 18µM* | /
O=C(Nc1c(O)c2ccccc2oc1=O)c1ccccc1Cl | / | i | / | 2.5µM* | i
Cc1nnc(N2C(=O)C(O)=C(C(=O)c3ccco3)C2c2ccc(C(C)C)cc2)s1 (configuration not stated) | -10% | i | -1% | 9% | 7.1µM*
Cc1cc(C)n2c(SCc3ccc(C#N)cc3)nnc2n1 | -5% | i | 0% | 22µM* | i
O=C(CSc1nccn1-c1cccc(Cl)c1)Nc1cccc2ccccc12 | / | i | / | 16µM* | i
CC1=C(C(=O)Nc2cccnc2)C(c2cccc(F)c2)n2nc(SCc3ccccc3)nc2N1 (configuration not stated) | / | i | / | 16% | i
O=C1OCCC1Sc1nc2ccccc2c(=O)n1Cc1ccccc1 (configuration not stated) | -2% | i | 3% | -6% | i
Fc1ccccc1SCc1nnc(-c2ccccc2Br)o1 | -5% | i | 13% | 22µM* | i
Cc1cc(C)cc(N=c2c([N+](=O)[O-])nn(-c3ccc4c(c3)OCCO4)n2O)c1 | -9% | i | -1% | 9% | i
COC(=O)Oc1nsnc1N1CCOCC1 | 3% | i | -40% | -12% | i
COc1ccc(C2C(=O)N(C3CCCCCC3)CC(=O)N2Cc2ccc(C)cc2)cc1OC (configuration not stated) | / | i | / | 6% | i
CCn1c(/C(C#N)=N/O)nc2ccccc21 | 0% | i | -7% | 18% | i
COc1ccccc1Cc1c(-c2ccc(OC)c(OC)c2)nc2c3ccccc3ccn12 | / | i | 4% | 11µM* | ?
OC[C@H](S)CS | / | / | 9% | / | /
O=[N+]([O-])c1ccccc1-c1cc(-c2cc(Cl)ccc2O)n[nH]1 | -2% | i | 0% | 13µM* | /
CCO/C=C1/C(=O)N(C)C(=O)c2cc(OC)ccc21 | 2% | i | 2% | 13µM* | i
CCCN1CNc2c(c(=O)[nH]c(=S)n2CCc2cccc(Cl)c2)C1 | / | / | -6% | / | /
O=S(=O)(NCCSCc1c(Cl)cccc1Cl)c1ccc2c(c1)OCCO2 | 2% | i | 6% | 35µM* | i
SMILES | PTAP TSG101 blk | Abeta rescue | aSyn yeast inh | TDP43 rescue | FUS suppressor
CCOC(=O)C1(C)CCN1C(=O)/C=C/c1ccccc1 (configuration not stated) | / | i | 6% | 24% | i
C[C@@H](NC(=O)[C@@H]1CCCN1C(=O)[C@@H]1CCCN1C(=O)OC(C)(C)C)c1ccccc1 | / | i | -2% | 9% | i
COc1ccc(S(=O)(=O)N(CC(=O)Nc2ccccc2Br)Cc2ccccc2)cc1 | / | i | / | 21% | i
CCc1cccc(CC)c1NC(=S)Nc1ccccc1 | -3% | 14µM* | -3% | -25%[0.397 µM] | i
O=C(CCS(=O)(=O)c1cc(Br)cc2c1N(C(=O)C1CC1)CC2)NCc1ccc(Cl)cc1 | / | i | / | 2% | 28µM*
Cc1cc(F)ccc1NC(=S)NC1CCCC1 | -8% | i | -7% | 14% | i
